Bioassay records from PubChem.
In the library only some 3.5% were active in any assay of this set; here they are far more common.
FBW7 act = activators of human E3 ligase FBW7. Q969H0. AlphaScreen FBW7–phospho-cyclin E peptide binding, activator screen. normalized activity (activation), % at 26.1 µM. hit rate 0.13% among 650,000; in the data active = normalized activity above about 1.9%;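 also: purified mutant Fbw7 with reduced substrate affinity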
TEAD-YAP block = TEAD-YAP interaction inhibition; hit rate 1.4% among 640,000; HEK-TIYL cells, TEAD-Gal4/YAP UAS-luciferase luminescence; inhibition, % at 9.12 µM; in the data active = inhibition above about 32%;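 also: 0% = median of test compound wells and 100% = reference inhibitor wells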
MITF inh = human MITF inhibition, primary screen. O75030. AlphaScreen MITF homodimerization, bead proximity signal. inhibition, % at 2.6 µM. hit rate 0.91% among 650,000. AID 1259374; in the data active = inhibition above about 50%;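 also: 0% = vehicle wells with protein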
GPR151 ag = activators of human GPR151; PathHunter beta-arrestin GPR151 cells, luminescence; hit rate 1% among 650,000; activation, % at 11.2 µM; Q8TDV0; AID 1508602; in the data active = activation above about 4.9%;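 also: 0% = median of compound wells and 100% = cells with positive control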
Target sequence (Q8TDV0 whole entry, looked up): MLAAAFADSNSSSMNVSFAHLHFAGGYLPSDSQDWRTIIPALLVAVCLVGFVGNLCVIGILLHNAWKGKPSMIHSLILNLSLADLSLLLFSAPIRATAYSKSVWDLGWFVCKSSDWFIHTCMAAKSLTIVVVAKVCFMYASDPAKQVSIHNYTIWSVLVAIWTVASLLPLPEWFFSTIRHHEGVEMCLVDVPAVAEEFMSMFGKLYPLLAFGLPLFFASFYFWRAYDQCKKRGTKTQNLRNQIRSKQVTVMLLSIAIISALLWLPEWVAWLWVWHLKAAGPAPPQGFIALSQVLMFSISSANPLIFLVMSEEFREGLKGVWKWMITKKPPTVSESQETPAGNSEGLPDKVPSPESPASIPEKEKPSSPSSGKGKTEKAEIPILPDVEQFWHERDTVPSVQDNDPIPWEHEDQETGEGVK
* = called active by the depositor.

How did CC(C)n1c(Nc2ccccn2)nc2c(Nc3ccc(Oc4ccccc4)cc3)ncnc21 do in these assays?
FBW7 act: 0.1; TEAD-YAP block: 56.1*; MITF inh: 1.2; GPR151 ag: 0.7

How did CCOC(=O)c1[nH]c(C)c(C(=O)Nc2cccc(OC)c2)c1C do in these assays?
FBW7 act: 0.0; TEAD-YAP block: -2.5; MITF inh: 14.5; GPR151 ag: 1.0

What do the screens show for `Oc1ccc(C2CC(c3c(O)ccc4ccccc34)=NN2)cc1` (centres undefined)?
FBW7 act: 0.0; TEAD-YAP block: 88.4*; MITF inh: -1.2; GPR151 ag: -10.3

What do the screens show for `CCOC(=O)Cn1c(=O)n(CCc2ccc(OC)c(OC)c2)c(=O)c2cccnc21`?
FBW7 act: 0.1; TEAD-YAP block: -6.8; MITF inh: 7.5; GPR151 ag: 2.2

How did COc1cc2nc(CN3CCCCC3C)nc(N)c2cc1OC (centres undefined) do in these assays?
FBW7 act: -0.2; TEAD-YAP block: 5.5; MITF inh: 15.8; GPR151 ag: 1.7

What do the screens show for `CC[C@]1(O)C[C@H]2CN(CCc3c([nH]c4ccccc34)[C@H](C)[C@H]2c2cc3c(cc2OC)N(C)[C@H]2[C@@](O)(C(=O)OC)[C@H](C)[C@]4(CC)C=CCN5CC[C@]32[C@@H]54)C1`?
FBW7 act: 0.0; TEAD-YAP block: 64.9*; MITF inh: 24.8; GPR151 ag: 1.4

Results for Cc1ccc(C(=O)N/C(=C/c2cccc(Br)c2)C(=O)NC(C)C(=O)O)cc1 (centres undefined) ?
FBW7 act: -0.3; TEAD-YAP block: 4.5; MITF inh: 3.1; GPR151 ag: 0.0

Results for COCCNC(=S)N/N=C/c1ccc(O)c(O)c1O ?
FBW7 act: -1.2; TEAD-YAP block: 5.2; MITF inh: 107.4*; GPR151 ag: 0.2

What do the screens show for `COc1ccc(/C=C2\SC(=Nc3ccc(F)cc3)NC2=O)cc1O`?
FBW7 act: 0.0; TEAD-YAP block: 52.3*; MITF inh: 21.6; GPR151 ag: 0.9

Results for Cn1c(=O)[nH]c(=O)c2c1ncn2CC(=O)NN ?
FBW7 act: 2.4*; TEAD-YAP block: -5.7; MITF inh: 5.2; GPR151 ag: -0.7

Results for CCOC(=O)c1ccc(NC(=O)CSc2nc3c(sc(=S)n3-c3ccc(CC)cc3)c(=O)n2-c2ccc(F)cc2)cc1 ?
FBW7 act: 0.1; TEAD-YAP block: 18.2; MITF inh: -7.4; GPR151 ag: -0.6

Results for Cc1cccc(N2C(=O)NC(=O)/C(=C\c3ccoc3)C2=O)c1 ?
FBW7 act: 0.2; TEAD-YAP block: -3.8; MITF inh: 57.6*; GPR151 ag: -0.5

How did COCCN(C(=O)Nc1cccc(F)c1)C1CCN(CCCc2ccccc2)CC1 do in these assays?
FBW7 act: 0.7; TEAD-YAP block: -4.0; MITF inh: 12.9; GPR151 ag: 0.8

Results for O=C(Nc1ccc(-c2noc(-c3cccc(Cl)c3)n2)cc1)c1ccco1 ?
FBW7 act: 0.9; TEAD-YAP block: 53.6*; MITF inh: -10.3; GPR151 ag: -0.4

Results for CC1(C)C2CC=C(/C=N/NC(=O)c3ccccc3Cl)C1C2 (centres undefined) ?
FBW7 act: 0.1; TEAD-YAP block: 6.2; MITF inh: -1.1; GPR151 ag: -0.7

How did c1ccc(CC2CCN(c3ncnc4sccc34)CC2)cc1 do in these assays?
FBW7 act: -0.1; TEAD-YAP block: 33.6*; MITF inh: 1.3; GPR151 ag: 3.3

How did COc1cc([N+](=O)[O-])cc(/C=N/NC(=O)c2ccccc2Br)c1O do in these assays?
FBW7 act: 0.5; TEAD-YAP block: 5.1; MITF inh: 73.5*; GPR151 ag: -0.9

Results for CC(C)(C)NC(=O)C(c1ccc(F)cc1)N(C(=O)c1csnn1)c1cccc(F)c1 (centres undefined) ?
FBW7 act: 0.0; TEAD-YAP block: 4.3; MITF inh: 21.7; GPR151 ag: -0.5

Results for COc1ccc(C(=O)Nn2c(SCc3cccnc3)nc3ccccc3c2=O)cc1 ?
FBW7 act: 0.0; TEAD-YAP block: 66.4*; MITF inh: -14.0; GPR151 ag: -0.9

What do the screens show for `O=C1C=CC2=C3c4cc(O)c(O)cc4C[C@@]3(O)COC2=C1`?
FBW7 act: -0.3; TEAD-YAP block: 5.1; MITF inh: 88.1*; GPR151 ag: -0.9

Results for O=C(CSc1nnc2ccc(-c3cccnc3)nn12)N1CCCc2ccccc21 ?
FBW7 act: 1.9*; TEAD-YAP block: 0.1; MITF inh: 7.8; GPR151 ag: -0.9

Results for O=[N+]([O-])c1ccc(O)c(/C=N/Nc2ccc(Cl)nn2)c1 ?
FBW7 act: -0.1; TEAD-YAP block: 46.4*; MITF inh: -11.1; GPR151 ag: 0.5

Results for CCc1ccc(S(=O)(=O)N(C(C)=O)c2ccc3oc(C)c(C(=O)OC)c3c2)cc1 ?
FBW7 act: 0.0; TEAD-YAP block: 48.8*; MITF inh: 1.3; GPR151 ag: 0.9

Results for CCC(CO)Nc1ccc2ncc(-c3ccc(C)cc3)n2n1 (centres undefined) ?
FBW7 act: -0.5; TEAD-YAP block: 24.5; MITF inh: 14.4; GPR151 ag: -0.4

How did O=c1[nH]c(N/N=C/c2ccc(O)cc2)nnc1Cc1ccccc1 do in these assays?
FBW7 act: 0.1; TEAD-YAP block: 0.3; MITF inh: 18.3; GPR151 ag: -0.5

How did COc1cc(O)cc(OC)c1OC do in these assays?
FBW7 act: -0.1; TEAD-YAP block: 63.3*; MITF inh: -11.0; GPR151 ag: 3.1

What do the screens show for `c1ccc(-c2nc(NCCN3CCOCC3)c3ncn(-c4ccsc4)c3n2)cc1`?
FBW7 act: 0.0; TEAD-YAP block: 33.3*; MITF inh: 5.0; GPR151 ag: 0.6

Results for O=C1C(C=Nc2ccccc2O)=C(O)c2ccccc21 ?
FBW7 act: -0.3; TEAD-YAP block: 48.9*; MITF inh: 1.0; GPR151 ag: -8.1

How did Cc1c(O)ccc(C(=O)CN2CCN(c3ccccc3)CC2)c1O do in these assays?
FBW7 act: 0.0; TEAD-YAP block: -0.8; MITF inh: 7.9; GPR151 ag: -0.2

Results for COc1ccc(NC(=O)CN(c2cc(C(F)(F)F)ccc2Cl)S(C)(=O)=O)cc1 ?
FBW7 act: 0.1; TEAD-YAP block: -0.5; MITF inh: 8.2; GPR151 ag: 3.0

Results for COc1ccccc1-c1ccnc(Nc2ccc(S(N)(=O)=O)cc2)n1 ?
FBW7 act: 0.8; TEAD-YAP block: 34.4*; MITF inh: 67.6*; GPR151 ag: 1.0

What do the screens show for `CN1CCN(c2cc(NCc3ccco3)c3c4c(onc24)-c2ccccc2C3=O)CC1`?
FBW7 act: -1.1; TEAD-YAP block: -11.8; MITF inh: 56.1*; GPR151 ag: 0.2

What do the screens show for `COc1ccc(-c2cn3nc(N4CCCC(C(=O)N5CCCCCC5)C4)sc3n2)cc1` (centres undefined)?
FBW7 act: -0.2; TEAD-YAP block: 45.0*; MITF inh: 6.8; GPR151 ag: 0.7

What do the screens show for `Cc1ccc(C)c(OCCCN2CCOCC2)c1`?
FBW7 act: -0.1; TEAD-YAP block: 1.9; MITF inh: 9.6; GPR151 ag: 0.6

What do the screens show for `COCCNCCCCOc1ccc(C)cc1[N+](=O)[O-]`?
FBW7 act: -0.1; TEAD-YAP block: -3.3; MITF inh: 17.1; GPR151 ag: -1.4

How did O=C(Nc1ccc2c(c1)CN(C(=O)C1CCOCC1)CC2)c1ccccc1Cl do in these assays?
FBW7 act: -0.1; TEAD-YAP block: 34.4*; MITF inh: -2.4; GPR151 ag: 0.8
